# ± gives the standard deviation.
# System: MILI (PIWIL2) piRISC loaded with piRNA #1 (26 nt)
# Assay: pre-steady-state target cleavage rate (min^-1); guide: piRNA #1 5'p-UGAGGUAGUAGGUUGUAUAGUAUCCA; MIWI and MILI are mouse PIWI proteins and EfPiwi is from a freshwater sponge; tags in brackets are library labels; higher = faster piRNA-guided slicing of the target
# Conditions: auxiliary factor: 500 nM mouse GTSF1
# In short: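 Using HEPES–potassium acetate buffer at 33 °C, 1 nM active affinity-purified piRISC with a single synthetic guide was mixed with 0.1 nM transcribed, DNA-blocked target RNA library for 0–8 or 0–960 min, with or without 500 nM GTSF1 partner protein. Uncleaved targets were sequenced and normalised to depth and to weakly complementary targets, and three trials were pooled with k3 capped at 0.0001 min^-1. A burst-and-steady-state fit gave the pre-steady-state cleavage rate.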
row,Sequence,pre-steady-state target cleavage rate
1,GGAGACCAUACUAUUGAACCUACUACCUCA,0.153 ± 0.013
2,GGAGACCUAUCUAUACAACCUACAACGUCA,0.0102 ± 0.004
3,GGAGACCUAAGUAUACAAGCUACUACCUCA,0.124 ± 0.011
4,GGAGACCAUACUAAUGAACCUACUACCUCA,0.0422 ± 0.011
5,GGAGACCUAUGUAGACAACCUACUACCUCA,0.0173 ± 0.0042
6,GGAGACCUAUGUAUAGAACCUACUACGUCA,0.015 ± 0.0034
7,GGAGACCUAUGAUAUGUACCUACUACCCUCA,< 0.0001
8,GGAGACCAUACAAUAGAACCUACUACCUCA,0.179 ± 0.02
9,GGAGACCUAUCUAUACAAACUACUACCUCA,0.171 ± 0.015
10,GGAGACGAUACUUUAGAACCUACUACCUCA,0.16 ± 0.01
11,GGAGACCUAACUUAACAACCUACUACCUCA,0.0309 ± 0.012
12,GGAGUGGAAUGUAUACAACCUACUACCUCA,0.0864 ± 0.0076
13,GGAGACCUAACUUUACUACCUACUACCUCA,0.0581 ± 0.013
14,GGAGACCAUACUAUAGAACCUACUUCCUCA,0.0428 ± 0.013
15,GGAGUGGAUACUAUACAUCCUACUACCUCA,0.267 ± 0.014
16,GGAGACCUAUGAAUACAACGAUGAUGGAGA [g12:g18:cont:t1A],< 0.0001
17,GGAGACCUAUCUAUACAACCUACUAGCACA,0.0357 ± 0.012
18,GGAGACCUAUGAUAUGUUCCUACUACACUCA,< 0.0001
19,GGAGACCUAACUAUACUACCUACAACCUCA,0.0957 ± 0.018
20,GGAGACCUAUCAAUACAACCUACAACCUCA,0.0677 ± 0.015

row,Sequence,pre-steady-state target cleavage rate
1,GGAGACCUAUGAUAUGUACCUAGUUCCUCA,< 0.0001
2,GGAGACCUAUGAUAACAACCUACUACUUCA,0.00299 ± 0.0028
3,GGAGACCUUUCUAUACAACCUACUACCACA,0.152 ± 0.018
4,GGAGACCUUACUAUACAACCAACUUCCUCA,0.00396 ± 0.0024
5,GGAGACCUAUGAUAUGUUCCUACUAACUCA,< 0.0001
6,GGAGACCAUAGUAUACAACCUACUUCCUCA,0.073 ± 0.014
7,GGAGUGGAUUCUAUACAACCUACUACCUCA,0.175 ± 0.0091
8,GGAGACCUAUCUAUAAAACCUACUACCUCA,0.0877 ± 0.013
9,GGAGACCUAUGAUAACAACCUACUACCUCU [g2:g16:cont:t1U],0.00588 ± 0.0024
10,GGAGACCUAUCUAUACUUGCUACUACCUCA,0.0151 ± 0.0031
11,GGAGACCUAUGAAACAACCUACUACCUCA,0.00673 ± 0.0031
12,GGAGACCAUACUUUACAACGUACUACCUCA,0.0198 ± 0.0034
13,GGAGACCUAACUAUACAACCUACUAUCCUCA,0.177 ± 0.047
14,GGAGACCUAUCUAUACUAGCUACUACCUCA,0.0865 ± 0.011
15,GGAGACGAUACUAUUGUACCUACUACCUCA,0.119 ± 0.0095
16,GGAGUGGAAACUAUACAACCUACUAGCUCA,0.0453 ± 0.013
17,GGAGACCUUACUAUACAACCUACGUACCUCA,0.0918 ± 0.0092
18,GGAGACCAUACUAUACAACCUACUACCGUCA,0.141 ± 0.023
19,GGAGACCUAUGAUAUCAUGCUACUACCUCA,< 0.0001
20,GGAGACCUAUCUAUACUACGUACUACCUCA,0.013 ± 0.0024

# From the supplement of paper PMC10338343
